Assay outcomes (PubChem BioAssay)
Hits are enriched below; roughly 19% of the tested compounds scored in any of these assays.
TDP1 cell CPT – qHTS for Inhibitors of human tyrosyl-DNA phosphodiesterase 1 (TDP1): qHTS in cells in presence of CPT; chicken DT40 Tdp1-/-;hTDP1 cells + 20 nM CPT, ATP luminescence, 48 h; Potency, µM (doses to about 46.2 µM), actives largely listed as inhibitors; 420,000 compounds, 12% hits; AID 686979, 2013; further: nearly all actives have a fitted effect of over 55% in size
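Chicken DT40 Tdp1-/- cells complemented with human TDP1, 400 cells/well, exposed to compounds plus 20 nM camptothecin for at least 48 h at 37 C; viability read as ATP content by CellTiter-Glo luminescence.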
DT40 TDP1 no CPT – qHTS for Inhibitors of human tyrosyl-DNA phosphodiesterase 1 (TDP1): qHTS in cells in absence of CPT | Potency, µM (series often up to 46.2 µM), hits mostly inhibitors | 420,000 compounds, 15% hits | DT40 Tdp1-/- hTDP1 cells, no CPT, ATP luminescence, 48 h; further: nearly all actives have a fitted effect of over 55% in size
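Growth of hTDP1-complemented DT40 Tdp1-knockout cells is measured by ATP luminescence after at least 48 hr compound exposure at 37 °C, with DMSO substituting for the 20 nM CPT used in the parallel screen.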
IL-1B inflam inh – qHTS for Inhibitors of Inflammasome Signaling: IL-1-beta AlphaLISA Primary Screen; THP-1 LPS/ATP IL-1B secretion, AlphaLISA, 16 h; hits give low values; activity change, % at 57.5 µM; 360,000 compounds, 4.7% hits; AID 743279, 2014; in the data active means activity change below about -50%; inconclusive means mostly about -30% to -49%
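Secreted IL-1B measured by AlphaLISA bead assay after 16 h compound exposure of THP-1 cells; compounds (final up to 57.5 uM) added 1 h before LPS (250 ng/mL) and ATP (1.25 mM) stimulation; lower signal means less secretion.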
Giardia kill – Small Molecules that selectively kill Giardia lamblia: qHTS | Giardia lamblia trophozoite viability | activity change, % at 7.66 µM, hits read low | 340,000 compounds, 0.15% hits; in the data active means activity change below about -80%; inconclusive means between about -30% and that limit;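 further: parasites exposed to compound for two days anaerobically before the ATP read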
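Luminescence from cellular ATP indicates surviving trophozoites (100 cells/well) following 48 hrs anaerobic compound treatment at 37 deg C; signal develops 15-30 min at room temperature.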
TDP1 inh – qHTS Assay for Inhibitors of Tyrosyl-DNA Phosphodiesterase (TDP1); Tyrosyl-DNA phosphodiesterase 1 (Homo sapiens), Q9NUW8; AID 485290, 2010; Potency, µM (series often up to 130 µM), most hits filed as inhibitors; 350,000 compounds, 0.28% hits; recombinant TDP1, AlphaScreen DNA substrate cleavage; further: nearly all actives have a fitted effect of over 40% in size
Target sequence (Q9NUW8 whole entry, looked up): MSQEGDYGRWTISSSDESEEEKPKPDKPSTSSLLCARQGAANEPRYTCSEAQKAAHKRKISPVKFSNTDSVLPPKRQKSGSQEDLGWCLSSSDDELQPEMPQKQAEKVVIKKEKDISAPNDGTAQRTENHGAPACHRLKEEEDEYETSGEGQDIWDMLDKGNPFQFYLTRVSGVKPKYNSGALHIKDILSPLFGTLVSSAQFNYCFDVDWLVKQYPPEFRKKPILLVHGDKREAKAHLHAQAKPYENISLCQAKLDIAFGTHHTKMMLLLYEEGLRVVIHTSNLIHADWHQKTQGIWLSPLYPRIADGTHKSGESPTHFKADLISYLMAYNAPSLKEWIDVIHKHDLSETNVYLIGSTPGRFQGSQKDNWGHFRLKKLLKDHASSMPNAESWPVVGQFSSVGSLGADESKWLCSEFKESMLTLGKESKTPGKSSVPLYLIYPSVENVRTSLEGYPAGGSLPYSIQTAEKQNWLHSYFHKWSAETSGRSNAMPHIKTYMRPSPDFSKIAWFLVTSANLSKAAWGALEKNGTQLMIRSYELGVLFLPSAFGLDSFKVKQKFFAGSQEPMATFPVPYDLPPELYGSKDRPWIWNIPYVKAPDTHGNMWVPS
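Compounds were preincubated with Tdp1 (1 nM final) for 15 min at room temperature before substrate (15 nM final) started a 5 min reaction; beads (10 ug/ml final) were then added for 10 min before AlphaScreen detection.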
ELG1 DNA repair – qHTS screen for small molecules that inhibit ELG1-dependent DNA repair in human embryonic kidney (HEK293T) cells expressing luciferase-tagged ELG1; HEK293T ELG1-luciferase reporter, luminescence, 16 h; DNA damage induced by 5-fluorouridine; Potency, µM (top dose mostly 46.1 µM), usual class: inhibitors; 330,000 compounds, 2.3% hits; further: nearly all actives have a fitted effect of over 55% in size
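5-Fluorouridine DNA damage + compound/DMSO, 2,000 cells/well, 16 h, 37 °C/5% CO2. ONE-Glo, 30 min RT, luminescence. Readout = decrease in reporter signal.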
Numbers stand for hits; . = inactive; ? = inconclusive; / = no result shown; [ ] = remark or other dose. Unless noted, the call rests on the fitted dose curve; in most records, active means well fitted curve in the direction sought with a large enough effect; inconclusive means small, poorly fitted or top-dose-only effect, or another doubt; inactive means no such curve, though single readings can be large; an effect the other way counts as inactive or inconclusive.

SMILES	TDP1 cell CPT	DT40 TDP1 no CPT	IL-1B inflam inh	Giardia kill	TDP1 inh	ELG1 DNA repair
COc1ccc(NC(=O)c2ccco2)cc1NC(=O)c1cc2ccccc2o1	23µM	15µM	.	.	.	?
Clc1nc(NCC2CCCO2)c2[nH]cnc2n1 (stereo unspecified)	.	.	/	.	.	/
CCOC(=O)N1CCN(C(=O)c2ccc3nc(SCc4ccc(F)cc4)n(C)c3c2)CC1	23.1µM	20.6µM	?	.	.	13µM
O=C(O)COc1ccccc1/C=N/NC(=O)c1cc(-c2ccccc2)nc2ccccc12	.	.	.	.	.	.
CCOC(=O)c1c(NC(=S)NC)sc2c1CC(C)(C)SC2	.	.	.	.	.	.
CCOc1ccc(N2C(=O)CC(NC3CCN(C(=O)c4ccc(F)cc4)CC3)C2=O)cc1 (stereo unspecified)	?	?	.	.	.	.
CC1=C(C(=O)Nc2ccc(C(=O)NCCCN3CCCCC3C)cc2)SCCO1 (stereo unspecified)	.	.	?	/	/	/
CC(Sc1ncccn1)C(=O)NC1(C#N)CCCCC1 (stereo unspecified)	.	.	.	.	.	?
O=C(/C=C/c1ccc(OCc2ccccc2)c(OCc2ccccc2)c1)c1cccnc1	?	12µM	-95	.	.	.
COc1cc(/C=C2\SC(N3CCc4ccccc4C3)=NC2=O)cc(OC)c1OC	20.6µM	16.4µM	-67.5	.	.	18.4µM
Cc1ccc(CNC(=O)CSc2nnc(CNC(=O)c3ccc(F)cc3)o2)cc1	.	.	.	/	/	/
CC1CCCN(C(c2cccs2)c2nnnn2Cc2ccccc2)C1 (stereo unspecified)	?	?	.	.	.	.
O=c1c2ccccc2c(C=NCCCN2CCOCC2)c(O)n1Cc1ccc2c(c1)OCO2	.	?	?	.	.	.
N#Cc1nc(Nc2cccc(C(F)(F)F)c2)nc(NC2CCCC2)n1	/	/	/	/	.	/
CN1CCCN(C(=O)[C@@H]2C[C@@H](Sc3nc4ccccc4[nH]3)CN2Cc2ccc(OC(F)(F)F)cc2)CC1	.[9.04 µM]	?	/	/	/	/
C/C(=N\Nc1nc(C(C)(C)C)cs1)c1ccc(O)cc1	.	18µM	.	.	.	?
CC(=O)Oc1ccc(C(=O)Nc2cc(C)on2)cc1	.	.	.	.	.	?
Cc1csc(NC(=O)c2cc3c(s2)CCCCC3)n1	?	15µM	-63	?	.	?
COc1cccc(NC(=O)CN(C)C(=O)c2cc(S(=O)(=O)N3CCCCC3)ccc2Cl)c1	?	?	.	.	/	.
O=C(NC(c1ccccc1)c1ccsc1)C1CCN(Cc2ccc(Oc3ccccc3)cc2)CC1 (stereo unspecified)	?	18µM	?	/	/	/
COc1ccc(CC(=O)Nc2nc3c(s2)CCCC3)cc1	?	?	/	/	.	/
O=C(NCCc1ccc(Cl)cc1)C1COc2ccccc2C1 (stereo unspecified)	.	.	/	/	.	/
CC(=O)[C@H]1CC[C@H]2[C@@H]3CCC4=CC(=O)CC[C@]4(C)[C@H]3[C@H](O)C[C@]12C	?	16µM	.	.	.	?
O=C1/C(=C/c2cccc(Br)c2)SC(=S)N1/N=C/c1cc([N+](=O)[O-])ccc1O	23µM	?	.	.	/	.
CCOc1ccc(C(=O)Nc2ccc3c(c2)OCCO3)cc1OC	?	.	.	.	.	?
SMILES	TDP1 cell CPT	DT40 TDP1 no CPT	IL-1B inflam inh	Giardia kill	TDP1 inh	ELG1 DNA repair
CCN1C(=O)C(=O)c2cc(C)ccc21	4.61µM	5.8µM	.	.	.	?
COC(=O)[C@@]12C[C@@H](CC(=O)N3CCN(C(=O)c4ccco4)CC3)C(=O)N(Cc3ccco3)C1=CCC(C)(C)C2	?	?	.	/	/	/
NCC(=O)N[C@@H](CCCN=C(N)N)C(=O)NCC(=O)N[C@@H](CC(=O)O)C(=O)N[C@@H](CO)C(=O)O	/	/	/	/	.	/
Cn1cccc1-c1cc(C(=O)N/N=C/c2ccccc2Cl)[nH]n1	.	.	?	.	.	?
CC(C)CC1NC(=O)N(CC(=O)N2c3ccccc3NC(=O)C2(C)C)C1=O (stereo unspecified)	.	.	.	.	.	.
O=C(NC(Cc1ccccc1)c1nc2ccccc2[nH]1)c1ccc(Cl)c([N+](=O)[O-])c1 (stereo unspecified)	10µM	23µM	-165	.	.	?
CC(=O)Oc1ccccc1C1=NN(C(=O)/C=C/c2ccccc2)C(c2ccccc2)C1 (stereo unspecified)	?	18.4µM	.	.	.	.
Cc1nn2c(=O)cc(COC(=O)c3cccc(NC(=O)c4cccs4)c3)nc2s1	12µM	12µM	/	/	.	/
O=C1c2cccc3c([N+](=O)[O-])ccc(c23)C(=O)N1c1ccccn1	3.66µM	2.91µM	-114.1	.	.	?
CCOC1=C2[C@@H](CN(S(=O)(=O)c3ccccc3C)[C@H]2c2ccc(Cl)cc2)[C@H]2C(=O)N(C3CCCCC3)C(=O)[C@H]2C1	21µM	?	.	/	/	/
COc1ccc(Cc2c(-c3ccc(F)cc3)nc3ccc(Cl)cn23)c(C)c1	?	?	.	/	/	/
Cc1noc(C)c1C(=O)OCC(=O)Nc1ncc(C(F)(F)F)cc1Cl	.	.	.	.	.	.
COc1ccc(N/N=C(\C=N\O)C(=O)c2ccc(OC)cc2)cc1	2.6µM	2.9µM	.	.	.	?
CC(=O)Nc1ccc(SC[C@H](Cc2ccccc2)N2CC[C@@H](N)CCC2=O)cc1	.	0.126µM	/	/	/	/
Cc1ccc(-c2nc3c(c(SCC(=O)N(C)c4ccccc4)n2)Cc2c(CO)cnc(C)c2O3)cc1	?	?	/	/	.	/
Cc1cccnc1NCc1ccc(O)c2ncccc12	4.6µM	5.8µM	.	.	.	.
Cc1ccc(Cc2c(C)nc3nc(SCC(=O)NC(C)c4ccccc4)nn3c2C)cc1 (stereo unspecified)	?	?	/	/	.	/
COc1cccc(/C=N/NC(=O)c2[nH]c(C)c(C(=O)N/N=C/c3cccc(OC)c3)c2C)c1	?	?	.	.	.	21µM
